From PubChem BioAssay
FMDV inh = High Throughput Screening for Foot and Mouth Disease Virus Antivirals. actives 1.2% (n = 410,000). FMDV antiviral cell-based qHTS. Potency, µM (titrated, usually from 57.9 µM), for the others: top-dose activity change, negative = inhibition, usual class: inhibitors; calls by dose curve; tested in HEK293T cells; further: read-out not given here; potency means the concentration at half of the fitted maximal effect; nearly all actives have a fitted effect of over 45% in size
HCV inhibitor = qHTS Assay for Inhibitors of Hepatitis C Virus (HCV); Potency, µM (highest dose often 41.8 µM), for inactives: at the highest dose activity change, negative = inhibition, actives largely listed as inhibitors; AID 651820, 2012; Huh7.5.1 HCVcc-Cre infection, luciferase reporter, 44 h; actives 3.4% (n = 340,000); further: potency means the concentration at half of the fitted maximal effect
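Cells (1,000/well) were plated 4 h before compound, then infected with HCVcc-Cre virus (~0.5 moi). After 44 h further culture, infection was read as luciferase luminescence following a 15 min substrate incubation at room temperature.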
AmpC no deterg = qHTS Inhibitors of AmpC Beta-Lactamase (assay without detergent). P00811. AmpC nitrocefin hydrolysis, absorbance 480 nm, 0.0001% Triton. Potency, µM (doses to about 57.1 µM), inactives show top-dose activity change, negative = inhibition, most hits filed as inhibitors. actives 0.52% (n = 330,000);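 further: potency means the concentration at half of the fitted maximal effect; plate controls were no compound for no effect and no enzyme for full effect; nearly all actives have a fitted effect of over 20% in size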
Target sequence (P00811 whole entry, looked up): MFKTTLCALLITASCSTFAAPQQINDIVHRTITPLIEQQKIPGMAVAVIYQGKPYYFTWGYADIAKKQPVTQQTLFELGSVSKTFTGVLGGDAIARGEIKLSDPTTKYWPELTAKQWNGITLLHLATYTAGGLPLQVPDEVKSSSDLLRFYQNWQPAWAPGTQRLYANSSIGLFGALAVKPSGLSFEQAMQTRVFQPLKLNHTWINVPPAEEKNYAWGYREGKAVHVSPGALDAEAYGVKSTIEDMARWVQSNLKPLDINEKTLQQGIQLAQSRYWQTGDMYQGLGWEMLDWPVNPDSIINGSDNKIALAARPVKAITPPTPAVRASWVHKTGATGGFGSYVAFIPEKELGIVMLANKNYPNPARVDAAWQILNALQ
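20 mM phosphate pH 7.0 + 0.01% (detergent screen) or 0.0001% Triton X-100; 5.3 nM AmpC reagent; cpd preinc 15 min RT; nitrocefin (800 uM stock) to start; A480 q20 s × 4 min; Activity was normalised to no-enzyme and no-compound control wells.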
AmpC inh detg = qHTS Inhibitors of AmpC Beta-Lactamase (assay with detergent); P00811; actives 0.041% (n = 370,000); AmpC hydrolysis of nitrocefin, absorbance 480 nm, 0.01% Triton; Potency, µM (highest dose often 114 µM), inactives show top-dose activity change, negative = inhibition, hits mostly inhibitors;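 further: potency means the concentration at half of the fitted maximal effect; 0% = no-compound wells and -100% = no-enzyme wells; nearly all actives have a fitted effect of over 25% in size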
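AmpC (5.3 nM in the dispensed reagent) in 20 mM phosphate pH 7.0 with 0.01% (detergent screen) or 0.0001% Triton X-100 was preincubated with compounds for 15 min at room temperature. Nitrocefin was then added from an 800 uM solution, and hydrolysis was followed at 480 nm.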
HCMV antiviral = qHTS Assay for inhibitors of the human cytomegalovirus (HCMV); activity change, negative = inhibition, % at 57.5 µM; actives 4.5% (n = 410,000); HFF cells, HCMV-luciferase reporter, 72 h; hits give low values; in the data active means activity change below about -60%; inconclusive means no clear call, values can overlap the other calls; inactive means above about -39%
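Two-dose cell screen: HFF monolayers treated with compounds and infected with luciferase-expressing HCMV at 1 PFU/cell, 72 h at 37C, then lysed for luciferase measurement.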
* hit, by the source's call. This is a sample that favours compounds with a hit; in the whole collection about 7.3% have one here. Unless noted, the call rests on the fitted dose curve; in most records, active means well fitted curve in the direction sought with a large enough effect; inconclusive means small, poorly fitted or top-dose-only effect, or another doubt; inactive means no such curve, though single readings can be large; an effect the other way counts as inactive or inconclusive. Unless noted, on the % scale 0 is the no-effect control and ±100 the full control effect.

What do the screens show for `COc1ccc(NC(=O)Cn2c(=O)oc3cc(S(=O)(=O)NC4CCCC4)ccc32)cc1OC`?
FMDV inh: 43%; AmpC inh detg: 3%; HCMV antiviral: active

What do the screens show for `Cc1ccc(C(=O)Oc2ccccc2N2CCOCC2)cc1`?
FMDV inh: -8%; HCV inhibitor: 16%; AmpC no deterg: 12%; AmpC inh detg: -2%; HCMV antiviral: inconclusive

Results for COC(=O)Nc1cc([N+](=O)[O-])ccc1OC ?
FMDV inh: 21%; HCV inhibitor: inconclusive; AmpC no deterg: -20%; AmpC inh detg: -5%; HCMV antiviral: 8

What do the screens show for `CCN(c1ccccc1)c1cc(C)nc2ncnn12`?
FMDV inh: -21%; HCV inhibitor: -8%; AmpC no deterg: -16%; AmpC inh detg: -9%; HCMV antiviral: 3

What do the screens show for `COc1ccc(NC(=O)CN2C(=O)C(=O)N(C3CCCC3)C2=O)c(OC)c1`?
FMDV inh: -15%; HCV inhibitor: 3%; AmpC no deterg: -27%; HCMV antiviral: 49

What do the screens show for `O=c1[nH]c(=O)n([C@H]2C[C@H](O)[C@@H](CO)O2)cc1F`?
FMDV inh: -16%; HCV inhibitor: inconclusive; AmpC no deterg: -14%; AmpC inh detg: -13%; HCMV antiviral: -67*

How did COc1cc2c(cc1NC(=O)CSc1ccc(Cl)cc1)oc1ccccc12 do in these assays?
FMDV inh: 3%; HCV inhibitor: 10µM*; AmpC no deterg: -16%; AmpC inh detg: 3%; HCMV antiviral: -27

What do the screens show for `COC(=O)CCN(C(=O)c1c(C)oc2ncnc(N3CCOCC3)c12)c1ccccc1`?
FMDV inh: -2%; AmpC inh detg: -3%; HCMV antiviral: -23

What do the screens show for `C[C@@H]1CN([C@@H](C)CO)C(=O)CCCn2nncc2CO[C@H]1CN(C)Cc1ccccc1C(F)(F)F`?
FMDV inh: -18%; HCMV antiviral: -19

What do the screens show for `N#C/C(=C\c1ccc(C(=O)O)cc1)c1ccccn1`?
FMDV inh: 1%; HCV inhibitor: 1%; AmpC no deterg: -2%; AmpC inh detg: 3%; HCMV antiviral: -28

How did CCOC(=O)c1oc2ccc(S(=O)(=O)n3nc(-c4ccc(OC)cc4)cc3N)cc2c1C do in these assays?
FMDV inh: inconclusive; HCV inhibitor: -5%; AmpC no deterg: -34%; AmpC inh detg: inconclusive; HCMV antiviral: -67*

How did Cc1cccc(C)c1NC(=O)CN1C(=O)S/C(=C\c2cccn2-c2cccc(C(=O)O)c2)C1=O do in these assays?
FMDV inh: -10%; HCV inhibitor: 2%; AmpC no deterg: -16%; AmpC inh detg: -10%; HCMV antiviral: -73*

Results for CSc1ncc(C(=O)Nc2cccc(C)c2C)c(C)n1 ?
FMDV inh: -27%; HCV inhibitor: -7%; AmpC no deterg: -10%; AmpC inh detg: -3%; HCMV antiviral: -39

What do the screens show for `CCOC(=O)C1CCCN(C(=O)COc2ccc(S(=O)(=O)N3CCOCC3)cc2)C1` (stereo not drawn)?
FMDV inh: 0%; HCV inhibitor: 11%; AmpC no deterg: 0%; HCMV antiviral: -16

What do the screens show for `O=C(NC(Cc1ccc2c(c1)OCO2)C(=O)N1CCCC1C(=O)O)c1ccccc1` (stereo not drawn)?
FMDV inh: 27%; HCV inhibitor: 16%; AmpC no deterg: -1%; AmpC inh detg: -10%; HCMV antiviral: -25

How did CC(C(=O)NC1C=CS(=O)(=O)C1)N1C(=O)/C(=C/c2cccc(Cl)c2)SC1=S (stereo not drawn) do in these assays?
FMDV inh: 2%; HCV inhibitor: 5%; AmpC no deterg: 35%; AmpC inh detg: 5%; HCMV antiviral: -65*

How did COc1cc(OC)c(OC)cc1CN1CCc2nc(N3CCN(c4ncccn4)CC3)ncc2C1 do in these assays?
FMDV inh: inconclusive; AmpC inh detg: 7%; HCMV antiviral: -71*

How did Cc1ccc2nc(SCC(=O)N3CCN(C(=O)c4ccco4)CC3)[nH]c2c1 do in these assays?
FMDV inh: -4%; HCV inhibitor: 21%; AmpC no deterg: -8%; AmpC inh detg: 4%; HCMV antiviral: 11

Results for CCc1nnc(NC(=O)CSc2nnc(C(C)NC(=O)c3ccccc3F)n2C)s1 (stereo not drawn) ?
FMDV inh: -6%; HCV inhibitor: 9%; AmpC no deterg: 0%; AmpC inh detg: -7%; HCMV antiviral: 16

How did Cc1cc(Br)cn2c(Cc3cccc(Cl)c3)c(C3CCCCC3)nc12 do in these assays?
HCMV antiviral: 10

How did Cc1ccc2nc(CSc3nc(C)ccc3C#N)[nH]c2c1 do in these assays?
FMDV inh: 8.9µM*; HCV inhibitor: inconclusive; AmpC no deterg: 63%; AmpC inh detg: -2%; HCMV antiviral: 144

How did O=C(Nc1ccc(Oc2cccnc2)nc1)c1ccc(C(F)(F)F)cc1 do in these assays?
FMDV inh: inconclusive; HCV inhibitor: 2.2µM*; AmpC no deterg: 19%; AmpC inh detg: -5%; HCMV antiviral: -72*

What do the screens show for `COc1cc(NC(=O)CSc2nnc3ccccn23)cc(OC)c1`?
FMDV inh: -8%; HCV inhibitor: 9%; AmpC no deterg: -10%; AmpC inh detg: -8%; HCMV antiviral: 41

How did CCSC1=NC2(CCN(C(=O)NC3CCCCC3)CC2)N=C1c1ccc(Cl)cc1 do in these assays?
FMDV inh: -15%; AmpC inh detg: 3%; HCMV antiviral: 5

Results for CCOc1ccc(NC(=O)Cn2nc(-c3ccccc3Cl)n(CC)c2=S)cc1 ?
FMDV inh: inconclusive; HCV inhibitor: inconclusive; AmpC no deterg: 11%; AmpC inh detg: -9%; HCMV antiviral: -62*

Results for COc1ccc(-c2csc(C(C)(O)c3ccc(F)c(F)c3)n2)cc1OC (stereo not drawn) ?
FMDV inh: -28%; HCMV antiviral: 13

Results for S=C(Nc1ccc(CN2CCCCC2)cc1)Nc1cccc(Cl)c1Cl ?
FMDV inh: -3%; HCV inhibitor: inconclusive; AmpC no deterg: -10%; AmpC inh detg: inconclusive; HCMV antiviral: -27

Results for O=C(N1CCN(c2ccccn2)CC1)N1c2ccccc2Sc2ccccc21 ?
FMDV inh: inconclusive; HCV inhibitor: inconclusive; AmpC no deterg: 32%; AmpC inh detg: inconclusive; HCMV antiviral: -66*

How did CCCS(=O)(=O)c1ncc(Cl)c(C(=O)Nc2c(C(=O)c3ccccc3)oc3ccccc23)n1 do in these assays?
FMDV inh: inconclusive; AmpC inh detg: 8%; HCMV antiviral: 28

How did COc1cc(/C=C2\SC(=S)N(N(C)c3ccccc3)C2=O)ccc1O do in these assays?
FMDV inh: -3%; HCV inhibitor: 35%; AmpC no deterg: -38%; AmpC inh detg: 4%; HCMV antiviral: -101*

How did Cc1ncc(CO)c2c1Oc1nc(-c3ccccc3)nc(SCC(=O)N3CCOCC3)c1C2 do in these assays?
FMDV inh: -19%; HCV inhibitor: inconclusive; AmpC no deterg: 117%; AmpC inh detg: -6%; HCMV antiviral: -33
